Here are results for 41 molecules from PubChem BioAssay AID463193 (University of Pittsburgh Molecular Library Screening Center, 2010).

The whole screen tested about 190,000 compounds, of which about 1,900 (1%) were called active.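 How the source made its calls: active means percentage of spot-positive cells more than 3 SD above its plate mean, without a fluorescence outlier flag or 80% toxicity; inconclusive means no clear call, values can overlap the other calls; inactive means the rest.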 The list comes from a sample in which actives are over-represented; it also holds similar structures and randomly drawn compounds.

The nature of this assay: autophagy modulators in MEF cells, primary screen, imaging, high-content, MEF GFP-LC3 (AID 463193).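 On % cells with GFP-LC3 spots: spot-positive cell cutoff set from DMSO-treated cells.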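 On toxicity: cell loss after 18 h compound exposure.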 Particulars: MEF GFP-LC3 puncta imaging, at 10 µM; % cells with GFP-LC3 spots: stronger effect = higher value; toxicity: measured here: cell loss, nuclei count.
In the case of `Cn1c(=O)c([N+](=O)[O-])c(Oc2ccccc2)c2ccccc21`, the % cells with GFP-LC3 spots is 0.277% (inactive) and the toxicity is -4.02%.
The like results for `CC(C)(C)NC(=O)CN(C(=O)c1csnn1)c1ccccc1-c1ccccc1` were, in that order, 8.79% (active) and 5.01%.
For the molecule `O=C(c1ccc(-n2cnnn2)cc1)N1CCN(C(c2ccccc2)c2ccccc2)CC1`, the % cells with GFP-LC3 spots was 1.42% (inactive) and the toxicity is 13.6%.
As to `CCC(=O)c1ccc(OCC(O)CN2CC(C)OC(C)C2)cc1` (configuration not stated), the % cells with GFP-LC3 spots is 5.51% (inactive) and the toxicity came to -8.47%.
With `Cc1ccc(OCc2n[nH]c(=S)n2-c2ccccc2)cc1`, the % cells with GFP-LC3 spots is 4.42% (inactive) and the toxicity was found to be -18.6%.
For `CCOC(=O)c1[nH]c2c(c1C)C(=O)CC(c1ccc(N(C)C)cc1)C2` (configuration not stated), the % cells with GFP-LC3 spots was 2.24% (inactive) and the toxicity is -7.4%.
With `COc1ccc(CC(=O)NCc2nnc(SCC(=O)Nc3ncc(C)s3)n2C)cc1`, the % cells with GFP-LC3 spots was 3.99% (inactive) and the toxicity was -3.03%.
Taken in the same sequence, the figures for `CC1c2nc3ccccc3n2C(CC(=O)NCCCN2CCOCC2)C(=O)N1Cc1ccccc1` (configuration not stated) were 6.3% (inactive) and -3.99%.
As to `CCOc1ccccc1/C=c1\sc2nc(-c3ccco3)nn2c1=O`, the % cells with GFP-LC3 spots is 23.9% (active) and the toxicity was -24.1%.
Turning to `Cc1ccccc1CN1C[C@@H]2C[C@@H](c3ccc4nsnc4c3)N3CCC[C@@]23C1=O`, the % cells with GFP-LC3 spots is 34.4% (active) and the toxicity is 24.5%.
Regarding `C=CCNC(=O)CCCC(=O)NCC=C`, the % cells with GFP-LC3 spots is 17.9% (active) and the toxicity was determined as 1.29%.
The like results for `S=C(NCc1cccnc1)Nc1ccc(Cl)cc1Cl` were, in that order, 1.61% (inactive) and 10%.
Turning to `COc1ccc(N2CCN(C(c3cc4ccc(C)cc4[nH]c3=O)c3nnnn3C3CCCC3)CC2)cc1` (configuration not stated), the % cells with GFP-LC3 spots is 5.85% (inactive) and the toxicity came out at -3.74%.
`CCN1CCN(CCNC(=O)c2ccc(/C=C3/Sc4ccccc4N(Cc4cccc(C)c4)C3=O)cc2)CC1`: the % cells with GFP-LC3 spots was 34.4% (inactive) and the toxicity was determined as 30.3%.
On to `Nc1nc(SCC(=O)N2CCN(S(=O)(=O)c3ccc(Cl)cc3)CC2)n[nH]1`, for which the % cells with GFP-LC3 spots was 1.97% (inactive) and the toxicity was -0.836%.
As for `Cn1c(-c2ccc(F)cc2)cnc1SCC(=O)NNC(=O)Cc1ccccc1`, the % cells with GFP-LC3 spots was 2.62% (inactive) and the toxicity was determined as -10.5%.
On to `CSc1nc2ccccc2cc1/C=C(\C#N)c1ccc(Cl)cc1Cl`, for which the % cells with GFP-LC3 spots was 26.9% (active) and the toxicity worked out at 3.92%.
Take `CCCOc1ccc(NC(=O)C2OC3OC(C)(C)OC3C3OC(C)(C)OC23)cc1` (configuration not stated): the % cells with GFP-LC3 spots is 19.1% (active) and the toxicity is -25.3%.
Taken in the same sequence, the figures for `CC1=NN(C(=O)CCc2ccccc2O)C(O)(C(F)(F)F)C1` (configuration not stated) were 3.31% (inactive) and -3.6%.
Take `CCCCN1C(=O)/C(=C/C=C2/C=Cc3ccccc3N2CC)SC1=S`: the % cells with GFP-LC3 spots is 36.6% (active) and the toxicity came out at 17.1%.
On to `CN(C)C(=O)c1nc2ccc(Cl)cn2c1CN1CCN(c2ncccn2)CC1`, for which the % cells with GFP-LC3 spots is 2.1% (inactive) and the toxicity was -12.9%.
With `CS(=O)(=O)N(CC(=O)N/N=C/c1ccccn1)c1ccc(Oc2ccccc2)cc1`, the % cells with GFP-LC3 spots was 19.6% (inactive) and the toxicity was determined as 9.84%.
The like results for `CCOc1ccccc1N1CCN(C(=O)COc2ccc3c(C)cc(=O)oc3c2)CC1` were, in that order, 3.98% (inactive) and 7.33%.
For `CCOCCCNC(=O)C(NC(=O)c1ccccc1O)c1ccccc1` (configuration not stated), the % cells with GFP-LC3 spots is 5.35% (inactive) and the toxicity was -34%.
For `Cn1cc(-c2ccccc2)cc(C#N)c1=O`, the % cells with GFP-LC3 spots is 1.72% (inactive) and the toxicity is 2.28%.
In the case of `Clc1ccc(CN2CCN(/N=C/c3cccnc3)CC2)cc1`, the % cells with GFP-LC3 spots is 0.128% (inactive) and the toxicity was -10.7%.
As to `CCN(CC)CCCNC(=O)c1ccc2c(=O)n(Cc3ccc4c(c3)OCO4)c(=S)[nH]c2c1`, the % cells with GFP-LC3 spots was 0.744% (inactive) and the toxicity was 5.92%.
`CC(=O)NC1=NN(C(C)=O)C(C)(CCS(=O)(=O)c2ccc(Cl)c(Cl)c2)S1` (configuration not stated): the % cells with GFP-LC3 spots was 9.23% (inactive) and the toxicity was 11.3%.
Take `CN1CCN(CC(=O)Nc2sc3c(c2C#N)CCC(C(C)(C)C)C3)CC1` (configuration not stated): the % cells with GFP-LC3 spots was 41.9% (active) and the toxicity was determined as 29.1%.
As for `Cn1c(C(=O)NCCCN2CCN(c3cccc(Cl)c3)CC2)cc2c(=O)n(C)c3ccccc3c21`, the % cells with GFP-LC3 spots was 6.58% (inactive) and the toxicity is 2.89%.
In the case of `CCOc1cc(NC(=O)c2cnccn2)c(OCC)cc1NC(=O)c1ccc(C)cc1`, the % cells with GFP-LC3 spots was 16.1% (active) and the toxicity amounted to -0.236%.
Regarding `NC(=O)c1ccc(CN2CCC(Cc3ccccc3)CC2)cc1`, the % cells with GFP-LC3 spots was 4.13% (inactive) and the toxicity is 31.8%.
With `COc1ccc(C(CC(=O)Nc2ccc(C)cc2)NC(=O)C(F)(F)F)cc1` (configuration not stated), the % cells with GFP-LC3 spots was 6.89% (inactive) and the toxicity is -5.77%.
Regarding `COc1ccc(C(c2nnnn2Cc2cccs2)N2CCN(c3ccccc3)CC2)cc1OC` (configuration not stated), the % cells with GFP-LC3 spots was 10.1% (active) and the toxicity turned out to be 46.3%.
On to `COC(=O)C1=C(NC(=O)C(C)(C)C)CCS1`, for which the % cells with GFP-LC3 spots was 5.79% (inactive) and the toxicity is -3.16%.
On to `Cc1ccc(S(=O)(=O)C(C#N)c2nc3ccccc3nc2N2CCCC2)cc1C` (configuration not stated), for which the % cells with GFP-LC3 spots is 8.97% (inactive) and the toxicity turned out to be -8.37%.
As for `CCCOc1ccc(N/C=C/C(=O)C(C)(C)C)cc1`, the % cells with GFP-LC3 spots is 0.722% (inactive) and the toxicity turned out to be -6.8%.
Taken in the same sequence, the figures for `Cc1c(CN2CCC(CO)(CCOc3ccccc3)CC2)[nH]c2ccc(Cl)cc12` were 14.1% (inactive) and -12.9%.
For the molecule `Cc1ccc(-n2cc(CN(C)Cc3nccn3C)c(-c3cccc(C)c3)n2)cc1`, the % cells with GFP-LC3 spots is 1% (inactive) and the toxicity stood at -0.155%.
For the molecule `O=C(O)CCC(=O)Nc1nc2ccc([N+](=O)[O-])cc2s1`, the % cells with GFP-LC3 spots is 6.76% (inactive) and the toxicity turned out to be 11.6%.
The like results for `C/C(=N\NC(=O)c1cc2c(s1)CCC(C)C2)c1cccnc1` (configuration not stated) were, in that order, 17.7% (inactive) and -0.909%.
